Assay results published in PubChem BioAssay (NCATS).
Potency and affinity values are given separately. Unmarked numbers belong to inactive results. No rule for the calls is given here.

Conditions: Ebola virus entry assay, green fluorescence channel
Also: 0% is about no effect.

SMILES	efficacy [%]
CS(=O)(=O)OCCCCOS(C)(=O)=O	19.1
Cc1oncc1C(=O)Nc1ccc(C(F)(F)F)cc1	-17.5
CCCCNC(=O)NS(=O)(=O)c1ccc(C)cc1	-19.2
COc1ccccc1OCC(O)CN1CCN(CC(=O)Nc2c(C)cccc2C)CC1 (configuration not stated)	29.5
Cn1cnc([N+](=O)[O-])c1Sc1ncnc2nc[nH]c12	14.5
O=C(O)CCNC(=O)c1ccc(N=Nc2ccc(O)c(C(=O)O)c2)cc1	-11.9
Cc1[nH]c(=O)c(C#N)cc1-c1ccncc1	-19.3
Nc1nnc(-c2cccc(Cl)c2Cl)c(N)n1	-18.2
CCCCN1C[C@H](O)[C@@H](O)[C@H](O)[C@H]1CO	19.9
O=P(O)(O)C(O)(Cc1cccnc1)P(=O)(O)O	-17.5
CO[C@@]12[C@H](COC(N)=O)C3=C(C(=O)C(C)=C(N)C3=O)N1C[C@@H]1N[C@@H]12	19.7
CN/C(=C\[N+](=O)[O-])NCCSCc1ccc(CN(C)C)o1	-12.5
CCN(CC)CCNC(=O)c1cc(Cl)c(N)cc1OC	-12.5
CCC1C(=O)OCC1Cc1cncn1C (configuration not stated)	-25.5
Cn1c(=O)c2c(ncn2CC(O)CO)n(C)c1=O (configuration not stated)	-15
Oc1cn2c(n1)Nc1ccc(Cl)c(Cl)c1C2	-19.4
CCCCNc1ccc(C(=O)OCCOCCOCCOCCOCCOCCOCCOCCOCCOC)cc1	14
